Data: PubChem BioAssay AID1159580 (chemical genetic matrix, 2015)
Among all 5,500 compounds or so, about 2,000 (36%) were called active. Another 18% or so got no clear call; they are omitted. No stated cut-off is given here; in the data, active means normalized growth mostly below about 0.91 (no sharp cut-off); inconclusive means no clear call, values can overlap the other calls; inactive means mostly above about 0.92. The list shows a part of the results.

Experiment: chemical genetic growth profiling, strain panel (AID 1159580);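 further: tested at 20 µM; growth read once vehicle control cultures reached saturation at 30 °C; 1 = growth at the plate median or of vehicle wells; lower values mean less growth of the strain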
Details: growth OD

Measured: normalized growth

CC(CCC(=O)O)[C@H]1CCC2C3CC[C@@H]4CCCC[C@]4(C)C3CC[C@@]21C (some centres undefined)
inactive: S. cerevisiae deletion strains, locus YJR043C, strain POL32, active compounds read low 1.02 | S. cerevisiae deletion strains, locus YJR066W, strain TOR1, active compounds read low 1.06 | S. cerevisiae deletion strains, locus YJR075W, strain HOC1, active compounds read low 0.999 | S. cerevisiae deletion strains, locus YKL009W, strain mrt4, active compounds read low 0.95 | S. cerevisiae deletion strains, locus YKL068W, active compounds read low 0.989 | S. cerevisiae deletion strains, locus YKL085W, strain MDH1 (second series), active compounds read low 0.986 | S. cerevisiae deletion strains, locus YKL085W, strain MDH1, active compounds read low 0.986 | S. cerevisiae deletion strains, locus YKL160W, strain elf1, active compounds read low 1.02 | S. cerevisiae deletion strains, locus YKL190W, strain CNB1, active compounds read low 0.998 | S. cerevisiae deletion strains, locus YKR001C, strain vps1, active compounds read low 0.998 | S. cerevisiae deletion strains, locus YKR026C, strain gcn3, active compounds read low 1.01 | S. cerevisiae deletion strains, locus YKR091W, strain srl3, active compounds read low 1 | S. cerevisiae deletion strains, locus YLL001W, strain dnm1, active compounds read low 1.01 | S. cerevisiae deletion strains, locus YLL026W, active compounds read low 0.988 | S. cerevisiae deletion strains, locus YLL041C, strain sdh2, active compounds read low 1 | S. cerevisiae deletion strains, locus YLR027C, strain aat2, active compounds read low 0.995 | S. cerevisiae deletion strains, locus YLR039C, strain RIC1, active compounds read low 1.05 | S. cerevisiae deletion strains, locus YLR058C, strain SHM2, active compounds read low 0.999 | S. cerevisiae deletion strains, locus YLR102C, strain apc9, active compounds read low 0.984 | S. cerevisiae deletion strains, locus YLR113W, strain HOG1, active compounds read low 0.977 | S. cerevisiae deletion strains, locus YLR221C, strain rsa3, active compounds read low 1.02 | S. cerevisiae deletion strains, locus YLR258W, strain gsy2, active compounds read low 1 | S. cerevisiae deletion strains, locus YLR262C, strain YPT6 (second series), active compounds read low 1.05 | S. cerevisiae deletion strains, locus YLR262C, strain YPT6, active compounds read low 1.1 | S. cerevisiae deletion strains, locus YLR268W, strain sec22, active compounds read low 0.979 | S. cerevisiae deletion strains, locus YLR320W, strain mms22, active compounds read low 1.05 | S. cerevisiae deletion strains, locus YLR330W, strain CHS5, active compounds read low 0.999 | S. cerevisiae deletion strains, locus YLR342W, strain FKS1 (second series), active compounds read low 0.956 | S. cerevisiae deletion strains, locus YLR342W, strain FKS1, active compounds read low 1.04 | S. cerevisiae deletion strains, locus YLR357W, strain rsc2, active compounds read low 0.997 | S. cerevisiae deletion strains, locus YLR370C, strain arc18, active compounds read low 1.01 | S. cerevisiae deletion strains, locus YLR371W, strain rom2, active compounds read low 0.986 | S. cerevisiae deletion strains, locus YLR384C, strain iki3, active compounds read low 1 | S. cerevisiae deletion strains, locus YLR418C, strain cdc73, active compounds read low 0.975 | S. cerevisiae deletion strains, locus YML016C, strain PPZ1, active compounds read low 1 | S. cerevisiae deletion strains, locus YML032C, strain rad52, active compounds read low 0.992 | S. cerevisiae deletion strains, locus YML120C, strain ndi1, active compounds read low 1.01 | S. cerevisiae deletion strains, locus YML124C, strain tub3, active compounds read low 0.988 | S. cerevisiae deletion strains, locus YMR058W, strain fet3, active compounds read low 1.01 | S. cerevisiae deletion strains, locus YMR078C, strain ctf18, active compounds read low 1 | S. cerevisiae deletion strains, locus YMR125W, strain sto1, active compounds read low 1.02 | S. cerevisiae deletion strains, locus YMR129W, active compounds read low 1 | S. cerevisiae deletion strains, locus YMR205C, strain PFK2, active compounds read low 1.03 | S. cerevisiae deletion strains, locus YMR223W, strain ubp8, active compounds read low 0.994 | S. cerevisiae deletion strains, locus YMR231W, strain pep5, active compounds read low 0.998 | S. cerevisiae deletion strains, locus YMR307W, strain GAS1, active compounds read low 0.985 | S. cerevisiae deletion strains, locus YNL067W, strain RPL9B, active compounds read low 1.02 | S. cerevisiae deletion strains, locus YNL071W, strain lat1, active compounds read low 1.01 | S. cerevisiae deletion strains, locus YNL209W, strain ssb2, active compounds read low 1.02 | S. cerevisiae deletion strains, locus YNL233W, strain BNI4, active compounds read low 1.01 | S. cerevisiae deletion strains, locus YNL248C, strain rpa49, active compounds read low 1.01 | S. cerevisiae deletion strains, locus YNL250W, strain rad50, active compounds read low 0.982 | S. cerevisiae deletion strains, locus YNL271C, strain bni1, active compounds read low 0.986 | S. cerevisiae deletion strains, locus YNL298W, strain CLA4, active compounds read low 0.981 | S. cerevisiae deletion strains, locus YNL307C, strain MCK1, active compounds read low 0.987 | S. cerevisiae deletion strains, locus YNL322C, strain KRE1 (second series), active compounds read low 1.01 | S. cerevisiae deletion strains, locus YNL322C, strain KRE1, active compounds read low 0.997 | S. cerevisiae deletion strains, locus YNR049C, strain mso1, active compounds read low 0.998 | S. cerevisiae deletion strains, locus YNR052C, strain pop2, active compounds read low 0.985 | S. cerevisiae deletion strains, locus YOL012C, strain htz1 1.54 | S. cerevisiae deletion strains, locus YOL147C, strain pex11, active compounds read low 0.993 | S. cerevisiae deletion strains, locus YOR001W, strain rrp6, active compounds read low 1.02 | S. cerevisiae deletion strains, locus YOR061W, strain CKA2, active compounds read low 0.99 | S. cerevisiae deletion strains, locus YOR069W, strain VPS5, active compounds read low 0.993 | S. cerevisiae deletion strains, locus YOR070C, strain gyp1, active compounds read low 0.994 | S. cerevisiae deletion strains, locus YOR080W, strain dia2, active compounds read low 0.998 | S. cerevisiae deletion strains, locus YOR083W, strain WHI5, active compounds read low 1.02 | S. cerevisiae deletion strains, locus YOR106W, strain vam3, active compounds read low 1.02 | S. cerevisiae deletion strains, locus YOR136W, strain idh2, active compounds read low 0.986 | S. cerevisiae deletion strains, locus YOR144C, strain elg1, active compounds read low 0.992 | S. cerevisiae deletion strains, locus YOR184W, strain ser1, active compounds read low 0.992 | S. cerevisiae deletion strains, locus YOR231W, strain MKK1, active compounds read low 0.969 | S. cerevisiae deletion strains, locus YOR265W, strain rbl2, active compounds read low 1 | S. cerevisiae deletion strains, locus YOR270C, strain vph1, active compounds read low 1.01 | S. cerevisiae deletion strains, locus YOR290C, strain snf2, active compounds read low 1.01 | S. cerevisiae deletion strains, locus YOR316C, strain cot1, active compounds read low 0.985 | S. cerevisiae deletion strains, locus YPL051W, strain arl3, active compounds read low 1.01 | S. cerevisiae deletion strains, locus YPL055C, strain LGE1, active compounds read low 0.991 | S. cerevisiae deletion strains, locus YPL078C, strain atp4, active compounds read low 1.01 | S. cerevisiae deletion strains, locus YPL106C, strain sse1, active compounds read low 1.03 | S. cerevisiae deletion strains, locus YPL240C, strain hsp82, active compounds read low 0.998 | S. cerevisiae deletion strains, locus YPL256C, strain CLN2, active compounds read low 0.94 | S. cerevisiae deletion strains, locus YPR119W, strain clb2, active compounds read low 0.993 | S. cerevisiae deletion strains, locus YPR141C, strain kar3, active compounds read low 0.986 | S. cerevisiae deletion strains, locus YPR163C, strain tif3, active compounds read low 1.01 | S. cerevisiae deletion strains, locus YPR167C, strain met16, active compounds read low 0.971 | S. cerevisiae deletion strains, strain wtn01, active compounds read low 0.965 | S. cerevisiae strains, strain wild type, active compounds read low 0.995
active: S. cerevisiae deletion strains, locus YNL183C, strain NPR1, active compounds read low 1.11 [resistant]
